Laboratory results taken from PubChem BioAssay (NCI).
This is part of a sample that, as a whole, favours compounds with a hit. Of some 79,000 tested, about 15% had one in any assay. Unmarked numbers belong to inactive results. Activity calls are given as the source filed them. Rule as the data show it: active = growth inhibition above about 70%; inactive = the rest.

experiment: NCI Yeast Anticancer Drug Screen. Data for the cln2 rad14 strain (AID 165);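 also: 0% = growth equal to vehicle treated cultures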; details: S. cerevisiae cln2 rad14 strain, at 5.0 µM (retest, dose inferred, filed as 0.5), stronger effect = higher value
Method in brief: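 cln2 rad14 yeast strain; compound exposure; growth inhibition read vs vehicle controls.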

Row | SMILES | growth inhibition
1 | S=C(S)NN1CCOCC1 | 83% (active)
2 | COc1cc2c3c(cccc3c1)C(=O)N(CCN(C)C)C2=O | 0%
3 | COC(=O)C1=C(C)NC(C)=C(C(=O)OCCCN2CCC(c3ccccc3)(c3ccccc3)CC2)C1c1cccc([N+](=O)[O-])c1 (stereo not drawn) | 14%
4 | c1ccc2c(c1)Oc1cccc3cccc-2c13 | 34%
5 | CN(C)CCOc1ccc2c(c1)C/C(=C/c1ncc([N+](=O)[O-])n1C)C2=O | 13%
6 | Cc1ccc(CCC2=CCCc3c2ccc2ccccc32)cc1 | 6%
7 | CNC(=O)OCc1c(COC(=O)NC)c(-c2ccc(Cl)c(Cl)c2)n2c1CCC2 | 38%
8 | Clc1ccccc1C1OC1c1ccccc1Cl (stereo not drawn) | 37%
9 | O=[N+]([O-])c1cc(CCl)ccc1CCl | 57%
10 | O=C1C=CC(=O)c2c(O)c(Nc3ccc(OC(F)(F)F)cc3)c(Cl)c(O)c21 | 19%
11 | S=c1[nH]nc(Nc2ccc(Cl)cc2)s1 | -55%
12 | Cn1ccnc1Oc1ccc(Cl)cc1 | -52%
13 | BrCc1cccc2ccc3cccc(CBr)c3c12 | -15%
14 | O=C1c2ccccc2-c2nc3ccccc3nc21 | 25%
15 | CCCCCCCCCCCCCCCCCCNC | 32%
16 | Oc1ccc(NCn2c(=S)sc3ccccc32)cc1 | 58%
17 | O=C1C2CC[C@@H]3C(=O)C(Cl)(Cl)[C@@H]3CCC2C1(Cl)Cl (stereo partly drawn) | 2%
18 | CC[n+]1ccc2c(C)c3[nH]c4ccc(O)cc4c3c(C)c2c1 | 5%
